CCHFV vOTU inh = blocks the CCHF virus ovarian tumor domain protease; CCHFV vOTU protease, Pep-AMC fluorescence; inhibition, % at 11.5 µM; 0.55% of 370,000 active; in the data active means inhibition above about 30%
RN4220 kill = kills Staphylococcus aureus RN4220; S. aureus RN4220 growth, OD600, 16 h; inhibition, % (concentration not given with the values); 0.33% of 330,000 active; AID 1259311; in the data active means inhibition above about 85%
ugtP null kill = kills S. aureus RN4220 lacking UgtP; S. aureus RN4220 ugtP deletion, OD600 growth, 16 h; growth inhibition, % (concentration not given with the values); 0.54% of 330,000 active; AID 1259309; in the data active means growth inhibition above about 68%
PfHsp40 rescue = rescue of PfHsp40-mediated yeast toxicity; S. cerevisiae expressing PfHsp40, growth rescue, ATP luminescence; growth rescue, % at 12.5 µM; 0.68% of 340,000 active; AID 504582; in the data active means growth rescue above about 28%, passing the limit was not always enough;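 further: yeast W303a lacking pdr1 and pdr3 grown in galactose medium; growth measured after three days at 30 °C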
BJeLR viability = BJeLR cell viability loss | inhibition, % (test concentration not listed) | BJeLR (HRASV12) viability, CellTiter-Glo ATP luminescence, 48 h | AID 1554 | 0.17% of 300,000 active; in the data active means inhibition above about 50%
A number is an active result; ! = not confirmed by another sample. Compounds with a hit are over-represented: about 1.6% of the library has one in this group of screens.

CC(C)=CCC12Oc3cc(O)ccc3C1(O)Oc1cc(O)c([C@H]3C=C(C)CC(c4ccc(O)cc4O)[C@H]3C(=O)c3ccc(O)cc3O)c(O)c1C2=O (stereo partly drawn) was read as RN4220 kill 96.2, ugtP null kill 100.3 and BJeLR viability inactive.
Screening COc1cccc2sc3cc(NCCC4CCCN4C)ccc3c(=O)c12 (stereo not drawn) returned RN4220 kill inactive and ugtP null kill inactive.
`CCC1(CC)C(=O)C2=C3C(CC(C(=O)OC)=CC(C(=O)OC)C31)n1c(=O)n(C)c(=O)n1C2C` (stereo not drawn) gave RN4220 kill inactive and ugtP null kill inactive.
`Cc1cc(O)c(C=O)c2c1C(=O)Oc1c(CO)c(O)c3c(c1O2)C(O)OC3=O` (stereo not drawn) gave PfHsp40 rescue 160.7.
C=CCC[C@@H](Cc1ccc(F)cc1)C(=O)OC[C@@H](Cc1c[nH]c2ccccc12)NC(=O)[C@H](CC=C)CC(=O)NCCO was read as CCHFV vOTU inh inactive and PfHsp40 rescue inactive.
For O=c1c2ccccc2nc(-c2ccc([N+](=O)[O-])cc2)n1-c1ccccc1 the results were CCHFV vOTU inh inactive, RN4220 kill inactive, ugtP null kill inactive, PfHsp40 rescue inactive and BJeLR viability inactive.
For O=C1NC(Cc2ccccc2)C(=O)N2C1C[C@@]1(Br)c3ccccc3N(S(=O)(=O)c3ccccc3)C21 (stereo partly drawn) the results were RN4220 kill inactive and ugtP null kill inactive.
Screening COC(=O)C(O)(c1ccc(NC(=S)NC(=O)c2ccccc2)cc1)C(F)(F)F (stereo not drawn) returned CCHFV vOTU inh inactive, RN4220 kill inactive, ugtP null kill 89.5, PfHsp40 rescue inactive and BJeLR viability inactive.
`Cc1c(Cl)c(C(F)F)nn1CC(=O)NC1C(=O)N2C(C(=O)O)=C(CSc3nnnn3C)CSC12` (stereo not drawn) gave CCHFV vOTU inh inactive, RN4220 kill 100.4, ugtP null kill 97.3, PfHsp40 rescue inactive and BJeLR viability inactive.
Cc1ccc(-c2nn(Cc3ccccc3)cc2C=CC(=O)O)cc1C was read as RN4220 kill inactive and ugtP null kill inactive.
`O=C(Nc1ccc2nn(-c3ccc(F)cc3)nc2c1)c1cccnc1` gave CCHFV vOTU inh inactive, RN4220 kill inactive, ugtP null kill inactive, PfHsp40 rescue inactive and BJeLR viability inactive.
Screening COc1ccc(/C=C2/S/C(=N/N=C3CC4CCC3(C)C4(C)C)NC2=O)cc1 (stereo not drawn) returned RN4220 kill inactive and ugtP null kill inactive.
`FC(F)(F)c1nnc2c(Sc3ccc(Cl)cc3)nc3ccccc3n12` gave CCHFV vOTU inh inactive, RN4220 kill inactive, ugtP null kill inactive, PfHsp40 rescue inactive and BJeLR viability 59.
`Cc1ccc(C(O)c2ncc(-c3cccc(C(F)(F)F)c3)[nH]2)c(C)c1` (stereo not drawn) gave CCHFV vOTU inh inactive.
For O=C(NN=Cc1ccc(Br)s1)c1ccco1 the results were RN4220 kill inactive and ugtP null kill inactive.
`CCOC(=O)c1oc2ccc(CNCCO)c(Cl)c2c1C` gave CCHFV vOTU inh inactive, RN4220 kill inactive, ugtP null kill inactive, PfHsp40 rescue inactive and BJeLR viability inactive.
`CCOC(=O)C(NC(=O)Nc1ccc(F)cc1F)(Oc1ccc(F)cc1)C(F)(F)F` (stereo not drawn) gave CCHFV vOTU inh inactive, RN4220 kill 85, ugtP null kill inactive, PfHsp40 rescue inactive and BJeLR viability inactive.
Cc1ccc2c(c1)C(=O)N1[C@H]3c4ccccc4OC[C@@H]3[C@H](c3ccccc3)[C@]1(C)C(=O)N2 was read as PfHsp40 rescue 128.1.
`C=CCC[C@H](Cc1ccc(F)cc1)C(=O)OC[C@@H](Cc1c[nH]c2ccccc12)NC(=O)[C@@H](CC=C)CC(=O)NCCO` gave CCHFV vOTU inh inactive and PfHsp40 rescue 57.4.
For COc1cccc(OC)c1C(=O)Nc1sc2c(c1C(N)=O)CCN(Cc1ccccc1)C2 the results were CCHFV vOTU inh inactive, RN4220 kill inactive, ugtP null kill inactive, PfHsp40 rescue inactive and BJeLR viability inactive.
`O=C(C[n+]1ccccc1)NN=Cc1ccc(Cl)c(Cl)c1` gave RN4220 kill inactive and ugtP null kill inactive.
`COc1cccc(-c2sc3ccc(OC)cc3c2-c2ccc(O)cc2)c1` gave CCHFV vOTU inh inactive and PfHsp40 rescue 103.
For N#CC(=NNc1ccc(Cl)cc1)C(=O)c1ccsc1 the results were RN4220 kill 99.7 and ugtP null kill 99.0.
For CC1Oc2cc3oc4c(O)c(O)ccc4c(=O)c3c(O)c2C1(C)C (stereo not drawn) the results were RN4220 kill inactive, ugtP null kill inactive, PfHsp40 rescue 334.7 and BJeLR viability inactive.
Cc1cc(C)c(C(=O)CN2C(=O)NC3(CCCCCC3)C2=O)cc1C was read as CCHFV vOTU inh inactive, RN4220 kill inactive, ugtP null kill inactive, PfHsp40 rescue 51.7 and BJeLR viability inactive.
COc1ccccc1-c1sc2ccccc2c1-c1ccc(O)cc1 was read as CCHFV vOTU inh inactive, RN4220 kill inactive, ugtP null kill 93 and PfHsp40 rescue inconclusive.
`O=C(CCC(=O)Nc1ccc(F)cc1)NN=Cc1ccc(Br)cc1` gave RN4220 kill inactive and ugtP null kill inactive.
For O=C1C=C(c2ccc(C(=O)O)cc2)CC(c2ccc(F)cc2)C1 (stereo not drawn) the results were RN4220 kill inactive and ugtP null kill inactive.
C=CC[n+]1ccc(/C=C2\C=Cc3cc(C)ccc3N2CC)c2ccccc21 was read as RN4220 kill 92.2, ugtP null kill 93.0 and PfHsp40 rescue inactive.
C[C@@]12CCC=C[C@H]1[C@H](c1ccc3ccccc3c1Br)N(Cc1ccccc1)C2=O was read as CCHFV vOTU inh inactive, PfHsp40 rescue 65 and BJeLR viability inactive.
For O=C(COc1ccc(C=NNC(=O)c2ccncc2)cc1)Nc1cccc([N+](=O)[O-])c1 the results were RN4220 kill inactive and ugtP null kill inactive.
For CCOc1ccc(-c2c(C(=O)NN=Cc3ccc(OC(C)C)cc3)nnn2-c2nonc2N)cc1 the results were RN4220 kill inactive and ugtP null kill inactive.
Screening O=C(N/N=C/c1sc(N2CCOCC2)nc1-c1ccccc1)c1ccccc1Cl returned CCHFV vOTU inh inactive, PfHsp40 rescue inactive and BJeLR viability inactive.
Oc1cccc2ccc(C=Cc3ccc(Br)s3)nc12 was read as RN4220 kill inactive and ugtP null kill inactive.
For CC(=O)Oc1ccc(C(=O)C2C3C(=O)N(c4ccccc4)C(=O)C3C3C=CC=NN32)cc1 (stereo not drawn) the results were RN4220 kill inactive and ugtP null kill inactive.
For O=C(OCCN1CCCC1)C1(c2ccccc2)CCCC1 the results were CCHFV vOTU inh inactive, RN4220 kill inactive, ugtP null kill inactive, PfHsp40 rescue 49.6! and BJeLR viability inactive.
For CC1CCC2C(C)C(=O)OC3OC4(C)CCC1C32OO4 (stereo not drawn) the results were CCHFV vOTU inh inactive, RN4220 kill inactive, ugtP null kill inactive, PfHsp40 rescue 137 and BJeLR viability inactive.
CC1=Nc2ccccc2/C1=C/c1sc(=N)n(-c2nccs2)c1O was read as RN4220 kill 97.0, ugtP null kill 98.2, PfHsp40 rescue inactive and BJeLR viability inactive.
